# Most compounds without a hit are left out; they make up all but 0.71% or so of the library.
# TexasRed fluor – Texas Red fluorescence interference in TRb-SRC2 counter-screen; TRb/SRC2 Texas Red total fluorescence interference; Potency, µM (titrated, usually from 106 µM), inactives show at the top dose fluorescence change, negative = quenching; 280,000 tested, 0.29% active; active = well fitted curve in either direction with a large enough effect; inconclusive = small, poorly fitted or top-dose-only effect; note: potency is the fitted concentration of half-maximal effect; % is set by controls: 0 for no effect and ±100 for the full control effect
#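 Human TRβ ligand-binding domain (0.6 uM) and Texas Red SRC2 peptide (20 nM) in Tris buffer with 1 uM T3 and 5% DMSO were incubated with pinned compound for 5 hr at ambient temperature. Total fluorescence was computed as S + 2P (555/632 nm).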
# TRb-SRC2 inh – TRbeta-SRC2 interaction inhibition; P10828; TRbeta-SRC2 peptide binding, fluorescence polarization; receptor liganded with 1 µM T3; Potency, µM (highest dose often 106 µM), for the others: at the highest dose activity change, negative = inhibition, hits mostly inhibitors; 280,000 tested, 0.065% active;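 note: potency is the fitted concentration of half-maximal effect; plate controls were bound peptide for no effect and peptide without receptor for full effect; nearly all actives have a fitted effect of over 50% in size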
#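 Fluorescence polarization of 20 nM Texas Red SRC2 peptide (20-aa NR interaction domain) bound to 0.6 uM human TRb ligand-binding domain, with 1 uM T3, after 5 hr at ambient temperature; inhibition seen as decreased polarization.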
# Epigenetic derep – epigenetic control regulation, reporter derepression. murine LDR cells, GFP reporter derepression, 30 h. Potency, µM (doses to about 53.9 µM), inactives show at the highest dose GFP activation, most hits filed as activators. 280,000 tested, 0.2% active. AID 1865; note: potency is the fitted concentration of half-maximal effect; % of control where 0% means no effect; nearly all actives have a fitted effect of over 60% in size
#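 In this reporter-derepression format, murine cells bearing a silenced integrated CMV-GFP locus incubate with test compound (30 h, 37 C), then are washed and imaged; fluorescent objects of 20–120 um count as induced cells.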
# RGS12 GoLoco inh – RGS12 GoLoco-Gai1 interaction inhibition. Gai1:RGS12 GoLoco peptide FP, rhodamine, 10 min. 230,000 tested, 0.44% active. P63096. Potency, µM (titrated, usually from 61.6 µM), inactives show at the highest dose activity, negative = inhibition, hits mostly inhibitors; active = well fitted inhibition curve with a large enough effect, not every such curve was filed as active; inactive = no such curve, though single readings can be large or run the other way; note: potency is the fitted concentration of half-maximal effect; % is set by controls: 0 for no effect and ±100 for the full control effect; nearly all actives have a fitted effect of over 30% in size
# CBFb-RUNX1 inh – inhibitors of human CBF-beta and RUNX1 interaction; Potency, µM (doses to about 59.8 µM), inactives show top-dose activity, negative = inhibition, actives largely listed as inhibitors; 230,000 tested, under 10 active; AlphaScreen CBFb-His/RUNX1-biotin binding, biochemical; AID 1477; note: % of control where 0% means no effect
# Target sequence (Q01196 whole entry, looked up): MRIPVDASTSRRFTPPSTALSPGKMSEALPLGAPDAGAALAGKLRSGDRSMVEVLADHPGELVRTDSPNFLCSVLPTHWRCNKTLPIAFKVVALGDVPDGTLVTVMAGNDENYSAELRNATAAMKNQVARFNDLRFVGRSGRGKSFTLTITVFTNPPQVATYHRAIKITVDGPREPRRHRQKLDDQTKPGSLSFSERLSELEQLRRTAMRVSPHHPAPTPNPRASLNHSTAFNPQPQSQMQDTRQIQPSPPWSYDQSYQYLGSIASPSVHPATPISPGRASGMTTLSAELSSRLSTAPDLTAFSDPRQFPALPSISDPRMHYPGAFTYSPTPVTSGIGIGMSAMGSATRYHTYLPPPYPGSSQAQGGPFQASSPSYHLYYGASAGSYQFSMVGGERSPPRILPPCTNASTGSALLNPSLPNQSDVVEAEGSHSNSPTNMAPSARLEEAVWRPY
# Target sequence (Q13951 whole entry, looked up): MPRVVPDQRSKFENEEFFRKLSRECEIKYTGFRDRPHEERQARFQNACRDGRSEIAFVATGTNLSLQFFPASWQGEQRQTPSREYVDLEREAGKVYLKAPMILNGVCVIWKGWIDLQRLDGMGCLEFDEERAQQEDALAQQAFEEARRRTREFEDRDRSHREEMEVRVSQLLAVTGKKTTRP
#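 Proteins preincubated together for 20 min at RT before compound addition; 15 min later, nickel and streptavidin beads were added and left 90 min prior to AlphaScreen measurement.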
# The depositor's hits bear a star; ? = inconclusive; nt = no result shown; ! = a repeat was not active; [ ] = dose if it differs, or a comment. Unless noted, calls come from the whole dose curve; as a rule, active = well fitted curve in the direction sought with a large enough effect; inconclusive = small, poorly fitted or top-dose-only effect, or another doubt; inactive = no such curve, though single readings can be large; an effect the other way counts as inactive or inconclusive.
SMILES,TexasRed fluor,TRb-SRC2 inh,Epigenetic derep,RGS12 GoLoco inh,CBFb-RUNX1 inh
CCOC(=O)c1c(NC(=O)/C=C/c2ccc(OCC)cc2)sc(C(C)=O)c1C,-1.2%,2.5%,0.8%,nt,nt
CN1CC(O)C2=CC(=O)C(=O)C=C21 (centres undefined),?,-23.7%,0.8%,3.55µM*,?
CCc1nn(-c2ccccc2)c2nc(-c3ccccc3OC)c3cc(OC)c(OC)cc3c12,0.141µM*[quencher],-14.0%,0.3%,nt,nt
CCCn1nc(NC(=O)c2cccc(Cl)c2)c2cc3cccc(C)c3nc21,-11.7%,1.1%,15.8µM*,nt,nt
CCn1c(C)[n+](CCOCC[n+]2c(C)n(CC)c3cc(Cl)c(Cl)cc32)c2cc(Cl)c(Cl)cc21,-3.3%,-4.0%,2.1%,7.94µM*,0.7%
CCC1CN2CCC1CC2[C@@H](NC(=S)Nc1cc(C(F)(F)F)cc(C(F)(F)F)c1)c1cccc2ccc(OC)cc12 (some centres undefined),0.0%,0.3%,-1.1%,4.7%,-4.7%
COC(=O)C(=Cc1cc(Br)c(OC)c(Br)c1)C(=O)OC,0.3%,-1.9%,?,-2.6%,10.9%
Cc1nc(-n2nc(C)c(Cc3ccc(Cl)cc3)c2C)sc1C(=O)N1CCCCC1C (centres undefined),17783µM*[quencher],-21.6%,-3.2%,nt,nt
Cc1nc(N=Nc2cc([N+](=O)[O-])ccc2Cl)c(COP(=O)(O)O)c(C=O)c1O,?,4.7%,nt,nt,?
CCc1nn2c(-c3ccccc3OC)ccnc2c1-c1ccc(F)cc1,8.91µM*[quencher],-9.3%,-1.1%,nt,nt
C/C(=N\NC(=O)c1cc2ccccc2cc1O)c1ccc2c(c1)OCO2,35.5µM*[quencher],22.6%,-1.2%,60.3%,3.7%
O=C(c1cc(-c2ccc(Cl)c(Cl)c2)on1)N1CCCC1,1.6%,11.1%,-0.8%,4.8%,-1.9%
CCc1ccc(/C=C/c2c[nH]c3ccccc23)[n+](CC)c1,-0.7%,-7.5%,18.6%,6.31µM*,2.5%
COc1ccc2c(c1)O[C@H](c1ccc3c(c1)OCO3)[C@@H](OC(=O)NC1CCCC1)C2=O,-1.7%,5.9%,-1.1%,2.7%,-9.5%
COc1cc(/C=C(/C#N)c2nc3ccccc3[nH]2)ccc1OCC(=O)Nc1ccccc1C,1.8%,?,?,7.7%,-1.5%
O=C(NCCc1ccccc1)c1nnc(Cc2cccc(F)c2)o1,0.0056µM*[quencher],-22.7%,1.4%,nt,nt
O=C1CCCc2c1sc1nc3n(c(=O)c21)CCCCC3,-3.2%,-0.8%,-0.3%,-9.9%,6.5%
CC(=O)Nc1c(I)cc(I)c(C(=O)O)c1I,-0.3%,-3.8%,2.2%,-6.4%,2.1%
CCN1C(=O)/C(=C/C=C2/SCCN2C)SC1=S,0.3%,7.7%,-1.2%,-68.0%,-5.8%
COc1ccccc1N1CCN(Cc2cc(COC(C)C)c3cccnc3c2O)CC1,-3.1%,-1.9%,3.55µM*,nt,nt
COC(=O)[C@H](COC(C)(C)C)NC(=O)O[C@@H]1C(=O)c2cc(Br)ccc2O[C@H]1c1ccc2c(c1)OCO2,-1.2%,6.3%,0.8%,-0.4%,-3.8%
CCOC(=O)c1c(NC(=O)/C=C/c2ccc(OC)c(OC)c2)sc(C(C)=O)c1C,562µM*[quencher],-19.4%[53 µM],-1.6%,nt,nt
CC[n+]1c(/C=C(\C)Nc2ccccc2)sc2ccccc21,-2.8%,-3.9%,1.1%,42.7%,-8.5%
CC1=Nc2ccccc2/C1=C\c1nc(-c2ccc(C(F)(F)F)cc2)oc1O,-0.5%,3.8%,12.6µM*,-10.6%,0.8%
Cc1nc2cc(C)c(C)cc2s1,-6.3%,1.3%,-0.4%,-0.1%,1.4%
C/C(=N\NC(=O)c1ccc(C)cc1C)c1ccc2c(c1)OCO2,0.0%,2.1%,0.0%,4.4%,0.2%
Nc1nc(SCCc2ccccc2)c2[nH]cnc2n1,nt,nt,nt,7.5%[14.2 µM],nt
CC(C)N(CCNC(=O)c1ccc(Cc2nc3ccccc3[nH]2)cc1)C(C)C,nt,nt,8.1%,nt,nt
O=c1/c(=C/c2ccc(O)c([N+](=O)[O-])c2)sc2nc3ccccc3n12,-2.1%,-3.0%,-0.5%,1.3%,4.4%
Cc1ccc(F)cc1-c1ccc(C(=O)N=C(N)N)o1,1.1%,-5.9%,nt,nt,14.7%
